Compound activity from PubChem.
MCF10A rerep = A quantitative high throughput screen for small molecules that induce DNA re-replication in MCF 10a normal breast cells. MCF 10A DNA re-replication, Hoechst nuclear intensity, 48 h. Potency, µM (series often up to 46.1 µM), hits mostly activators. 2.9% of 350,000 active. AID 624296, 2012; also: nearly all actives have a fitted effect of over 50% in size
IL1B secr inh = qHTS for Inhibitors of Inflammasome Signaling: IL-1-beta AlphaLISA Primary Screen. THP-1 LPS/ATP IL-1B secretion, AlphaLISA, 16 h; stronger effect = lower value. activity change, % at 57.5 µM. 4.7% of 360,000 active; in the data active = activity change below about -50%; inconclusive = mostly about -30% to -49%
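THP-1 cells pretreated 1 hr with compounds (up to 57.5 uM final), then stimulated with LPS (250 ng/mL final) plus ATP (1.25 mM final); secreted IL-1B measured by AlphaLISA after 16 hr, decreased signal indicating inhibition.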
Gal4-VP16 FLuc = VP16 counterscreen qHTS for inhibitors of ROR gamma transcriptional activity. 3.5% of 310,000 active. Potency, µM (series often up to 53.6 µM), hits mostly inhibitors. AID 2546, 2010. Drosophila S2 Gal4-VP16 UAS-luciferase, luminescence, 20 h;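 also: Gal4-VP16 expression switched on by copper sulfate through the metallothionein promoter; nearly all actives have a fitted effect of over 50% in size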
SW480 rerep = A quantitative high throughput screen for small molecules that induce DNA re-replication in SW480 colon adenocarcinoma cells; SW480 DNA re-replication, Hoechst DNA content imaging, 48 h; Potency, µM (doses to about 46.1 µM), actives largely listed as activators; 1.8% of 340,000 active; AID 624297, 2012; also: nearly all actives have a fitted effect of over 55% in size
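Cells (250 per well) received 23 nL compound or DMSO by pin tool and were kept 48 hr at 37 C, 5% CO2. Nuclei were then stained with Hoechst for 40 min and scanned for DNA content.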
RORg inh = qHTS for inhibitors of ROR gamma transcriptional activity. Drosophila S2 Gal4-RORgamma UAS-luciferase reporter, 20 h. Potency, µM (series often up to 53.6 µM), usual class: inhibitors. 5.4% of 310,000 active. AID 2551, 2010; also: nearly all actives have a fitted effect of over 60% in size
Target sequence (P51450 whole entry, looked up, the tested form may be a part): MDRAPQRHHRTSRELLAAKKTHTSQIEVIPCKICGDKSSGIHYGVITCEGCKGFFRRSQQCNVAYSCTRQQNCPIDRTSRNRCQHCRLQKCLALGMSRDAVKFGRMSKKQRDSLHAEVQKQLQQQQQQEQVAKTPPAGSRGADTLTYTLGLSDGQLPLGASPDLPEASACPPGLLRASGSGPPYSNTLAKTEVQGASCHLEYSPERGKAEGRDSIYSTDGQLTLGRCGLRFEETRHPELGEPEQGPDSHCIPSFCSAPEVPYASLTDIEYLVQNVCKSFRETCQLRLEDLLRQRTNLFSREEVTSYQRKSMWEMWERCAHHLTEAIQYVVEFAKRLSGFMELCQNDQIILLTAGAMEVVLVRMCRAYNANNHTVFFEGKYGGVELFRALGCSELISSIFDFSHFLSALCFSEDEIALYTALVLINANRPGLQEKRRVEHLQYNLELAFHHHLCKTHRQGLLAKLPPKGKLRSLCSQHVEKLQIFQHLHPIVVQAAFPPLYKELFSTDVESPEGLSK
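Drosophila S2 cells stably expressing Gal4-DBD/mouse RORγ fusion under metallothionein promoter plus UAS-luciferase; compound 1 h, then 700 uM CuSO4 induction for 20 h at ambient temperature; inhibition read as reduced luminescence.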
Each line names hits and unclear results; the compound was inactive in the other large screens. Rows were chosen to be rich in hits. Some 11% of all compounds tested hit in one or more screens of this group. Unless noted, calls follow the shape of the dose curve; as a rule, active = well fitted curve in the direction sought with a large enough effect; inconclusive = small, poorly fitted or top-dose-only effect, or another doubt; inactive = no such curve, though single readings can be large; an effect the other way counts as inactive or inconclusive.

Cn1c(=N)c(S(=O)(=O)c2ccccc2)cc2c(=O)n3ccccc3nc21	MCF10A rerep 18µM, SW480 rerep inconclusive
N#C/C(=C\c1ccc(N2CCOCC2)o1)c1ccccc1	IL1B secr inh -83.5, Gal4-VP16 FLuc 20µM, SW480 rerep inconclusive, RORg inh inconclusive
COc1cc(Cl)c(S(=O)(=O)NCc2ccccn2)cc1Cl	RORg inh 11.2µM
COc1ccc(CCn2c(=N)c(C(=O)NCC3CCCO3)cc3c(=O)n4ccccc4nc32)cc1OC (configuration not stated)	IL1B secr inh inconclusive, SW480 rerep inconclusive
O=c1[nH]cnc2c1ncn2-c1ccc(N(CCO)CCO)cc1	none (no result: Gal4-VP16 FLuc, RORg inh)
C=CCc1cccc(/C=N/NC(=O)c2ccccc2OC)c1O	Gal4-VP16 FLuc 1.3µM, SW480 rerep inconclusive, RORg inh 0.5µM
CC(C)(C)N(Cc1ccccc1)C(=O)COC(=O)C1CC1	none (no result: Gal4-VP16 FLuc, RORg inh)
Nc1c(C(=O)CSc2nnc(-c3ccccc3)o2)c(=O)[nH]c(=O)n1C1CC1	none (no result: Gal4-VP16 FLuc, RORg inh)
CN(Cc1ccccc1)C(=O)c1ccccc1C(=O)OCC(=O)N(Cc1ccccc1)C(C)(C)C	IL1B secr inh -50 (no result: Gal4-VP16 FLuc, RORg inh)
O=C(COc1ccc([N+](=O)[O-])cc1)Nc1ccc2c(c1)CCC2	SW480 rerep inconclusive (no result: Gal4-VP16 FLuc, RORg inh)
CCCCNC(=O)C1C(c2ccc(C(F)(F)F)cc2)=Nc2ccccc2N1C(=O)C1CCN(C(C)=O)CC1 (configuration not stated)	none (no result: MCF10A rerep, Gal4-VP16 FLuc, SW480 rerep, RORg inh)
COc1ccc2[nH]c3c(c2c1)CCN1C(=O)C(CC(=O)NCCc2ccccn2)C[C@H](C(=O)N2CCCCC2)[C@@]31CCc1ccccc1 (some centres not stated)	SW480 rerep inconclusive (no result: Gal4-VP16 FLuc, RORg inh)
COCCNC(=S)NCc1ccc2[nH]c3c(c2c1)CCCC3	MCF10A rerep inconclusive, RORg inh 20µM
COC(=O)N1CCC[C@@]2(CCN(c3ccncc3)C2)C1	none (no result: MCF10A rerep, IL1B secr inh, SW480 rerep)
COc1ccc(NC(=S)NCc2ccc3c(c2)cc(C)n3C)cc1	Gal4-VP16 FLuc 11.2µM, RORg inh 4.47µM
Cc1cc(C)c(C2=Nn3c(C)nnc3SC2C)cc1C (configuration not stated)	RORg inh inconclusive
O=C(CCCn1c(=S)[nH]c2cc3c(cc2c1=O)OCO3)NCc1cccc(Cl)c1	Gal4-VP16 FLuc inconclusive, RORg inh 13µM
Cc1nn(-c2ccccc2)c(Cl)c1C(=O)NCC1CCCO1 (configuration not stated)	none (no result: Gal4-VP16 FLuc, RORg inh)
COC(=O)[C@]12CCCCC=C1N(Cc1ccc3c(c1)OCO3)C(=O)[C@H](CC(=O)N1CCCCC1)C2	none (no result: MCF10A rerep, Gal4-VP16 FLuc, SW480 rerep, RORg inh)
CC(C)C1C(=O)N(Cc2cn(Cc3ccco3)nn2)CCS(=O)(=O)N1Cc1ccc(-c2ccc(Cl)c(Cl)c2)cc1 (configuration not stated)	none (no result: MCF10A rerep, Gal4-VP16 FLuc, SW480 rerep, RORg inh)
Cc1ccn2cc(CSc3ccccc3)nc2c1	Gal4-VP16 FLuc 8.9µM, RORg inh 13µM
c1ccc2cc(CSCc3nc4ccccc4[nH]3)ccc2c1	MCF10A rerep 21µM, Gal4-VP16 FLuc 11µM, RORg inh inconclusive
Cc1ccc(C(=O)c2coc3ccc(O)cc23)cc1	none
COCCN1CCN(C(=O)c2cc(COc3cncc(Cl)c3)on2)CC1	none
CC1(C)CC(n2c(NCCO)nc3c(c2=O)C2(CCCC2)Cc2ccccc2-3)CCO1 (configuration not stated)	IL1B secr inh -66.4
CC1CCN(S(=O)(=O)c2cccc(C(=O)Nc3nccs3)c2)CC1	Gal4-VP16 FLuc inconclusive, RORg inh 11µM
O=[N+]([O-])c1ccc(CSc2nnc(Cc3ccccc3)n2-c2ccc(F)cc2)cc1	Gal4-VP16 FLuc 10µM, RORg inh inconclusive (no result: SW480 rerep)
NN=C1c2ccccc2C(=O)C1C(=O)C(c1ccccc1)c1ccccc1 (configuration not stated)	MCF10A rerep 12µM (no result: Gal4-VP16 FLuc, RORg inh)
O=C(NC1CCCCCC1)c1ccc(CS(=O)Cc2cccc(Cl)c2)o1 (configuration not stated)	SW480 rerep inconclusive
O=C(NCc1ccccc1)C1C(=O)Nc2ccccc2C(=O)N1c1ccc2c(c1)OCCO2 (configuration not stated)	none (no result: MCF10A rerep, Gal4-VP16 FLuc, SW480 rerep, RORg inh)
CC(C)C(=O)N1CCN(c2nc(-c3ccccc3)c3c(c2C#N)CCCC3)CC1	MCF10A rerep 18µM, IL1B secr inh -57, SW480 rerep inconclusive
CCCCn1c(O)c(/C=C2\C=NN=C2c2ccccc2)sc1=S	MCF10A rerep 10µM, IL1B secr inh -85, Gal4-VP16 FLuc inconclusive, SW480 rerep inconclusive, RORg inh inconclusive
CC(=O)C[C@@H]1SC[C@H](c2ccccc2)N1S(=O)(=O)c1ccc(C)cc1	none (no result: MCF10A rerep, Gal4-VP16 FLuc, SW480 rerep, RORg inh)
O=C(c1cccs1)N1N=C(c2ccccc2)CC1c1ccccc1O (configuration not stated)	MCF10A rerep inconclusive, IL1B secr inh -78.6, SW480 rerep inconclusive
COc1ccccc1N1CCN(C(=O)C2CCN(S(=O)(=O)c3ccc4c(c3)CC(C)N4C(C)=O)CC2)CC1 (configuration not stated)	none
O=[N+]([O-])c1ccc(NN=Cc2cc(Br)ccc2O)nc1	SW480 rerep 0.73µM (no result: Gal4-VP16 FLuc, RORg inh)
CO[C@@H]1COC(=O)[C@@H](C)NC(=O)C/C=C\[C@@H](C)[C@H](NS(=O)(=O)c2ccc(C)cc2)COC(=O)[C@H](C)NC(=O)C/C=C\[C@H]1C	none (no result: MCF10A rerep, IL1B secr inh, SW480 rerep)
OC[C@@H]1CN(Cc2ccc(Cl)cc2)C[C@H](n2cnc3c(NC4CCC4)ncnc32)O1	IL1B secr inh -84.5 (no result: MCF10A rerep, Gal4-VP16 FLuc, SW480 rerep, RORg inh)
COC(=O)C(=C/C(C)=C/c1cccnc1)C(=O)OC	MCF10A rerep 8.2µM, IL1B secr inh -95.2, Gal4-VP16 FLuc inconclusive, SW480 rerep inconclusive, RORg inh inconclusive
Fc1ccc(COc2cccc(CNCc3ccncc3)c2)cc1	MCF10A rerep inconclusive, Gal4-VP16 FLuc inconclusive, RORg inh inconclusive
COc1ccc(C(=O)Nc2ccc3ccccc3c2)cc1OC	none
COc1ccc(C(=O)NCc2nnc(SCC(=O)Nc3nc4ccccc4s3)o2)cc1OC	Gal4-VP16 FLuc 8.91µM, RORg inh 11.2µM
CCOC(=O)C1=C(CC)OC(N)=C(C#N)C1c1ccsc1 (configuration not stated)	Gal4-VP16 FLuc inconclusive, SW480 rerep 0.26µM
O=C1NC(=S)S/C1=C\c1ccc(SCc2ccccc2)o1	MCF10A rerep 3.66µM, Gal4-VP16 FLuc inconclusive, SW480 rerep inconclusive
COc1ccc(CCNS(=O)(=O)c2ccccc2)cc1OC	none
CC(C)Cc1ccc(C(C)NC(=O)Cc2ccc(S(=O)(=O)N3CCOCC3)s2)cc1 (configuration not stated)	none (no result: Gal4-VP16 FLuc, RORg inh)
Cc1cc(C)n(-c2cccc(CN3CCC(CO)(Cc4ccccc4)CC3)c2)n1	IL1B secr inh -71
CN(C)C(=S)NC(=O)C12CC3(C)CC(C)(CC(C)(C3)C1)C2	RORg inh 2.51µM
CC1CCN(C2(O)C(=O)Nc3ccc([N+](=O)[O-])cc32)CC1 (configuration not stated)	none
